This passage reports Potency results from PubChem BioAssay (Tox21).

Each structure is given as a SMILES string. Where “and” joins values, the source holds several entries; their conditions need not be identical. Equal values may be shown once. Inconclusive results are not listed. Entries that show only a call come without a potency. Calls of active or inactive are those of the source. Calls come from the whole dose curve; as a rule, active = well fitted cell-killing curve with a large enough effect in the repeat runs; inconclusive = weak or mixed curves, or effect the other way; inactive = no such curve, though single readings can be large or run the other way.
Potency is the fitted concentration of half-maximal effect.

This test in a line: qHTS assay to identify small molecule antagonists of the thyroid receptor (TR) signaling pathway - cell viability counter screen (AID 743064). Note: nearly all actives have a fitted effect of over 50% in size. To be noted: GH3.TRE-Luc viability, CellTiter-Fluor, 24 h; series mostly up to 70.3 µM. From the text: National Center for Advancing Translational Sciences [NCATS]
NIH Chemical Genomics Center [NCGC]
U.S. Environmental Protection Agency [EPA]
National Institutes of Environmental Health Sciences [NIEHS]
National Toxicology Program [NTP]
U.S. Food and Drug Administration [FDA]
Thyroid receptor (TR), a nuclear hormone receptor, plays an important role in development, proliferation, differentiation, metabolism, brain function, and cardiovascular system. […] To profile the Tox21 10K compound library in TR signaling, a cell-based GH3-TRE-Luc assay (GH3.TRE-Luc cell line, developed by the laboratory of Dr. Albertinka J. Murk, Wageningen University) was used to measure the inhibition of TR. GH3 (rat pituitary tumor) cells stably expressing a TR activity sensor consisting of two TR response elements and a luciferase reporter gene. The cytotoxicity of the Tox21 compound library against the GH3.TRE-Luc cell line was tested in parallel by measuring the cell viability using CellTiter-Fluor assay (Promega, Madison, WI) in the same wells.
Tox21 Assay Protocol Summary:
GH3.TRE-Luc cells were dispensed at 1500 cells/4 uL/well into 1536-well white solid bottom plates using a Multidrop Combi dispenser (Thermo Fisher Scientific Inc., Waltham, MA). After the assay plates were incubated at 37 C for 4 hours, 23 nL of library compound or DMSO controls was transferred to the assay plates by a pintool station (Kalypsys, San Diego, CA), followed by addition of 1 ul of T3 (1 nM, final concentration in the wells) to stimulate TR transactivation. The assay plates were incubated at 37 C for 23.5 h, and then 1 uL of CellTiter-Fluor reagent (Promega, Madision, WI) of measuring cytotoxicity was added to each well using a Bioraptr Flying Reagent Dispenser (FRD) workstation (Beckman Coulter, Indianapolis, IN, USA). The plates were incubated at 37C and 5% CO2 for additional 30 min, and fluorescence intensity was measured by a ViewLux plate reader (PerkinElmer, Shelton, CT).
(In general: Quantitative high-throughput screening tests each substance at several concentrations.)
On to `C[C@H]1[C@@H]2Cc3ccc(O)cc3[C@@]1(C)CCN2C`, for which the Potency result is “inactive”.

`C#C[C@]1(O)CC[C@H]2[C@@H]3CCC4=CC(=O)CCC4=C3C=C[C@@]21CC`: the Potency result was “inactive”.

Consider `CCC1(C2=NCCN2)Cc2ccccc2O1` (stereo not given), for which the Potency result is “inactive”.

As to `NC(=O)CF`, the Potency entry is “inactive”.

In the case of `Cc1cccc(C)c1NC1=NCCCS1`, the Potency entry was “inactive”.

`CC(C)CCCCCCCOC(=O)c1ccccc1C(=O)OCCCCCCCC(C)C`: the Potency result was “inactive”.

As to `CCNC(=O)NC(=O)/C(C#N)=N/OC`, the Potency entry is “inactive”.

For `CC[N+]1(C)CCCC(OC(=O)C(O)(c2ccccc2)c2ccccc2)C1` (stereo not given), the Potency result was “inactive”.

Regarding `CCCCCCCCn1sccc1=O`, the Potency is 6.13 µM (active) and 5.09 µM (active).

With `CC(C)[C@@H](C(=O)O[C@@H](C#N)c1cccc(Oc2ccccc2)c1)c1ccc(Cl)cc1`, the Potency result is “inactive”.

As to `CCCC[N+](CCCC)(CCCC)CCCC`, the Potency entry was “inactive”.

As for `FC(F)OC(F)(F)C(F)Cl` (stereo not given), the Potency result is “inactive”.

For `O=C(O)CCCOc1ccc(Cl)cc1Cl`, the Potency entry is “inactive”.

Consider `O=[N+]([O-])O[C@H]1CO[C@H]2[C@@H]1OC[C@H]2O[N+](=O)[O-]`, for which the Potency entry is “inactive”.

Regarding `ClCc1ccccc1Cl`, the Potency entry was “inactive”.

As for `Cc1ccc2c(C)cccc2c1`, the Potency entry was “inactive”.

Consider `CCCCOC(=O)CCC(=O)OCCCC`, for which the Potency result is “inactive”.

`CCCBr`: the Potency result was “inactive”.

`SCc1ccccc1`: the Potency result was “inactive”.

As to `CCC(C)Cl` (stereo not given), the Potency entry was “inactive”.

As to `CCC1(CC)C(=O)NC(=O)NC1=O`, the Potency entry is “inactive”.

Consider `CCOC(=O)c1cn2nc(OP(=S)(OCC)OCC)cc2nc1C`, for which the Potency entry was “inactive”.

On to `CC(=O)OC(c1ccccc1)C(Cl)(Cl)Cl` (stereo not given), for which the Potency result is “inactive”.

Take `O=P(OCC(Br)CBr)(OCC(Br)CBr)OCC(Br)CBr` (stereo not given): the Potency is 43.8 µM (active) and 51.7 µM (active).

Consider `Cc1nnc(-c2ccccc2)c(=O)n1N`, for which the Potency entry is “inactive”.

`OCCSSCCO`: the Potency entry was “inactive”.

As for `O=C(Cc1ccccc1)c1ccccc1`, the Potency result is “inactive”.

Consider `COCc1cnc(C2=NC(C)(C(C)C)C(=O)N2)c(C(=O)O)c1` (stereo not given), for which the Potency entry was “inactive”.

Consider `CC1(C)CC(=O)CC(C)(C)N1[O]`, for which the Potency result is “inactive”.

For `CCC[N+](CCC)(CCC)CCC`, the Potency entry was “inactive”.

Regarding `CCOC(=O)C1OC1(C)c1ccccc1` (stereo not given), the Potency result is “inactive”.

Turning to `CCN(C(C)=O)c1cccc(-c2ccnc3c(C#N)cnn23)c1`, the Potency entry is “inactive”.

As for `CN(C1CCCCC1)C1CCCCC1`, the Potency entry is “inactive”.

For the compound `CCC1CCC(=O)O1` (stereo not given), the Potency entry was “inactive”.

With `C[Si](Cn1cncn1)(c1ccc(F)cc1)c1ccc(F)cc1`, the Potency is 63.1 µM (active).

On to `CN1CC[C@]23c4c5ccc(O)c4O[C@H]2[C@@H](O)CC[C@H]3[C@H]1C5`, for which the Potency entry is “inactive”.

Turning to `C=CC(=O)NC(C)(C)CC(C)=O`, the Potency entry was “inactive”.

`C[N+](C)(C)CC1CO1` (stereo not given): the Potency result is “inactive”.

Turning to `Cc1ccccc1`, the Potency entry was “inactive”.

Take `COc1ccccc1N1CCNCC1`: the Potency entry was “inactive”.
